# A number with no mark means an inactive call. The call rests on the fitted dose curve; in most records, active means well fitted curve in the direction sought with a large enough effect; inactive means no such curve, though single readings can be large or run the other way.
# Target: Pyruvate kinase PKM (Homo sapiens) (UniProt P14618)
# Assay: qHTS for Activators of Human Muscle Isoform 2 Pyruvate Kinase: Extended Characterization using M1 for Probe 2
# Details: purified hPK-M1, Kinase-Glo ATP luminescence, 1 h; series mostly up to 57.7 µM; activity change, positive = activation: at the top concentration
# Experimental: Human pyruvate kinase muscle isoform 1 (hPK-M1) enzyme was supplied as a highly purified (>95% pure) preparation from Harvard Medical School and assayed for its ability to generate ATP from ADP using phosphoenolpyruvate (PEP) as a substrate. ATP generation was detected in a coupled reaction by luciferase-mediated luminescence, an ATP-dependent process. Pyruvate kinase substrates, PEP and ADP, were present in the assay at Km and approximately 10-fold below Km respectively. The enzyme was assayed at an intermediate level of activity to screen for both inhibitors and activators. NIH Chemical Genomics Center [NCGC] NIH Molecular Libraries Probe Centers Network [MLPCN] MLPCN Grant: MH085679 Assay Submitter (PI): Matthew G. Vander Heiden, Harvard Medical School
# Three uL of substrate mix (at r.t.) in assay buffer (50 mM Imidazole pH7.2, 50 mM KCl, 7 mM MgCl2, 0.01% Tween 20, 0.05% BSA) was dispensed into white solid bottom 1,536 well microtiter plates so that the final concentrations of substrates in the assay were 0.1 mM ADP and 0.5 mM PEP. 23 nL of compound were delivered by a pin tool and 1 uL of enzyme mix (final concentration of 1 nM) in assay buffer (4 degree Celsius) was added. Plates were incubated at room temperature for 1 hour. Two uL of detection mix (Kinase-Glo, Promega; at 4 degree Celsius protected from light) was added and luminescence read by a ViewLux (Perkin Elmer) at 1 second exposure/plate. Data were normalized to the uninhibited (row 31). Additionally, a no enzyme and 5-fold enzyme control was dispensed in row 32, split equally between the two conditions.
# Pyruvate kinase PKM (Homo sapiens), sequence (P14618 whole entry, looked up, canonical isoform): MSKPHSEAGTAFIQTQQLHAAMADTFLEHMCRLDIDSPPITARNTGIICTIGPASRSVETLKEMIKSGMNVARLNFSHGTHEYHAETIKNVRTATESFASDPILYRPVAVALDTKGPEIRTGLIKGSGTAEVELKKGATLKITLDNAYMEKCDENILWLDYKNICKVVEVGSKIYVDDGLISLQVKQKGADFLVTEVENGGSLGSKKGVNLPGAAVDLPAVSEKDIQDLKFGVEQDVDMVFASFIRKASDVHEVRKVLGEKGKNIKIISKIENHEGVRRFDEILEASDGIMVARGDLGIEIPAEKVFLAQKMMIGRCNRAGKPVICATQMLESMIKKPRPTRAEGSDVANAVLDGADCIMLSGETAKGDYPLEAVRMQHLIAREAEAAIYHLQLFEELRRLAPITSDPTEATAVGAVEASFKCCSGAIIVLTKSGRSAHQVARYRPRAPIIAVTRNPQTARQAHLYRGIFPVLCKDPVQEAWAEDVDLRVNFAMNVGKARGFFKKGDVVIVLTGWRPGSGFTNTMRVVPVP
row,SMILES,"activity change, positive = activation [%]"
1,Cc1ccc(NS(=O)(=O)c2ccc3c(c2)CCC(=O)N3)cc1C,7.13
2,Nc1cccc(S(=O)(=O)N2CCCN(S(=O)(=O)c3ccc4c(c3)OCCO4)CC2)c1,6.24
3,O=S(=O)(c1ccc2c(c1)OCCO2)N1CCN(S(=O)(=O)c2c(F)cccc2F)CC1,-3.2
4,Cn1c2cc(S(C)=O)sc2c2cnn(Cc3cccc(N)c3)c(=O)c21 (stereo not given),1.03
5,COc1cccc(Cn2ncc3c4sc(S(C)=O)cc4n(C)c3c2=O)c1 (stereo not given),-3.35
